LYPLA1 inh = blocks human lysophospholipase 1, a PME1 counter-screen; O75608; inhibition, % at 5.9 µM; hit rate 0.16% among 320,000; recombinant LYPLA1, FP-Rh probe fluorescence polarization;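 active = inhibition above the mean of all tested compounds plus 3 SD, set per campaign, cut at about 14% in these data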;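 note: inhibitors block serine hydrolase probe labeling of LYPLA1 so polarization falls; 0% = enzyme with DMSO and 100% = wells lacking LYPLA1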
Target sequence (O75608 whole entry, looked up): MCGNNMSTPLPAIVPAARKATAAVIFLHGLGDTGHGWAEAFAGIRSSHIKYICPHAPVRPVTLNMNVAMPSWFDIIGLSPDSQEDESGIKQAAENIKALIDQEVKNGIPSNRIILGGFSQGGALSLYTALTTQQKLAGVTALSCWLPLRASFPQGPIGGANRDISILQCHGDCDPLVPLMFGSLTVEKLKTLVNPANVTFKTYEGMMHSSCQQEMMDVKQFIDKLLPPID
EBNA-1 inhibitor = blocks EBNA-1 binding to DNA. inhibition, % at 14.8 µM. hit rate 0.34% among 300,000. AID 1950. EBNA-1 DNA binding, fluorescence polarization; in the data active = inhibition above about 28%
LYPLA2 counter = blocks human lysophospholipase 2, a PME1 counter-screen; O95372; recombinant LYPLA2, FP-Rh probe fluorescence polarization; inhibition, % at 5.9 µM; hit rate 0.38% among 320,000;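 active = inhibition above the screen-wide mean plus 3 SD, limit set per campaign, cut at about 26% in these data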;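 note: 0% = LYPLA2 with DMSO and 100% = wells lacking LYPLA2 enzyme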
Target sequence (O95372 whole entry, looked up): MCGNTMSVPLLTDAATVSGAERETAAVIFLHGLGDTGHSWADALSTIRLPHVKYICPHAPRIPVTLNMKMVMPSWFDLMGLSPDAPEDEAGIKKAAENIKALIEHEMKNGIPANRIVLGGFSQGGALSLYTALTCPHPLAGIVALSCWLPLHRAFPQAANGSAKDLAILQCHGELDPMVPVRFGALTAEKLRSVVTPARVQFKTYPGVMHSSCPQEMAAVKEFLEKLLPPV
ZTA DNA inh = counter-screen for EBNA-1 inhibitors: inhibitors of Epstein-Barr virus ZTA; hit rate 0.15% among 320,000; AID 2234; ZTA-DNA binding, fluorescence polarization; inhibition, % at 11 µM; in the data active = inhibition above about 33%
PREPL inh = inhibitors of human prolyl oligopeptidase-like enzyme PREPL. Q4J6C6. recombinant PREPL, fluorescence polarization activity-based probe. inhibition, % at 5.96 µM. hit rate 0.68% among 320,000; in the data active = inhibition above about 43%;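 note: 0% = enzyme with DMSO and 100% = wells lacking enzyme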
LYPLA1 confirm = LYPLA1 (human) inhibition, confirmation counter-screen; inhibition, % at 5.9 µM; hit rate 69% among 480; recombinant LYPLA1, FP-Rh probe fluorescence polarization; AID 2233; shares compounds with LYPLA1 inh;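 active = mean inhibition across replicates above the hit cutoff set in the primary screen, cut at about 15% in these data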;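 note: loss of FP-Rh probe labeling of LYPLA1 seen as lower polarization; 0% = LYPLA1 with DMSO and 100% = wells lacking LYPLA1 enzyme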
The depositor's hits bear a star; · = no result given. The list is not random: actives were taken first. Their share in the collection is about 1.3%.

SMILES | LYPLA1 inh | EBNA-1 inhibitor | LYPLA2 counter | ZTA DNA inh | PREPL inh | LYPLA1 confirm
O=[N+]([O-])c1cc(Cl)ccc1NCCNc1ncc(C(F)(F)F)cc1Cl | -6 | 17 | 2 | 10 | 2 | ·
COc1ccc(-n2cc(-c3ccccc3)c3c(NN4CCOCC4)ncnc32)cc1 | 14* | -14 | 0 | 4 | 16 | 27*
COc1ccc(C2N(C(=O)CN3CCCC3)CCCN2S(=O)(=O)c2ccccc2)cc1 (stereo not drawn) | 1 | -10 | -9 | -21 | -9 | ·
CCOc1ccc(/C=N/Nc2cc(N3CCOCC3)nc(C)n2)c(O)c1 | 30* | -5 | 13 | -3 | 22 | 33*
CCN(c1ccccc1)S(=O)(=O)c1ccc(OC)c(NC(=O)CN(C)C)c1 | 15* | 0 | 4 | 18 | -1 | 7
Cc1ccc(S(=O)(=O)N2CCC(C(=O)Nc3ccc4c(c3)OCO4)CC2)cc1 | 2 | 2 | 2 | -12 | -34 | ·
COCCCC1CCN(C(=O)CCc2nnc(CCCCc3ccccc3)o2)CC1 | 17* | -6 | 8 | -2 | 19 | 17*
O=C1/C(=C/c2cccc([N+](=O)[O-])c2)Oc2cc(O)ccc21 | 17* | -10 | 10 | 16 | 6 | 15*
O=P1(Nn2cnnc2)C=C(c2ccccc2)OC(c2ccccc2)=C1 | 17* | 8 | 18 | 5 | -4 | 0
COc1ccc(COC(=O)c2cc(S(=O)(=O)N3CCCCC3)ccc2N2CCOCC2)cc1 | 2 | -4 | 17 | 3 | -2 | ·
CCOC(=O)c1ccc(Oc2c(C)oc3c(CN4CCN(C)CC4)c(O)ccc3c2=O)cc1 | 17* | 8 | 13 | 0 | -11 | 17*
Cn1ncc(Cl)c1C(=O)Nc1sc2c(c1C(N)=O)CCC2 | 29* | 5 | 0 | 8 | 1 | 4
Cc1c(CCC(=O)NCCCC(=O)O)c(=O)oc2cc3oc4c(c3cc12)CCCC4 | -3 | -5 | -5 | 4 | 11 | ·
Cc1ccc(C(=O)N/N=C/c2ccc(-c3ccc(Br)cc3[N+](=O)[O-])o2)o1 | 18* | 1 | 21 | 8 | 25 | -3
COc1cc2c(cc1OC)CN(C(=S)Nc1ccc(Cl)cc1)CC2 | 1 | 9 | 5 | -3 | -6 | ·
CC(Sc1nc(N)cc(=O)[nH]1)C(=O)Nc1sc2c(c1C#N)CCCC2 (stereo not drawn) | 30* | 0 | 9 | 7 | -9 | 39*
CCOc1ccccc1NC(=O)COC(=O)C(Cc1ccccc1)NC(=O)c1ccco1 (stereo not drawn) | 1 | · | 4 | -11 | 0 | ·
COc1ccc(C(=O)Nc2ccc(-c3ccc(NC(=O)c4ccc(OC)cc4)c(OC)c3)cc2OC)cc1 | -2 | 8 | 11 | 9 | 8 | ·
CCn1c2ccccc2c2nnc(SCc3ccc(C(=O)OC)o3)nc21 | 15* | -4 | 5 | -21 | 13 | 22*
COc1ccc(/C=C2/SC(=S)N(CCCC(=O)Nc3ccccc3C(=O)O)C2=O)cc1 | 20* | 2 | 22 | 18 | 1 | 19*
N#Cc1c(NC(=O)CSc2nc(N)cc(=O)[nH]2)sc2c1CCCCCC2 | 6 | -1 | 20 | -1 | -19 | ·
CCOC(=O)c1sc2cc([N+](=O)[O-])cc(SCC(=O)OC)c2c1N | 15* | -4 | 4 | 3 | 24 | 29*
COc1cc(OC)c(OC)cc1/C=C1\Oc2cc(OCC(=O)N3Cc4ccccc4C[C@H]3C(=O)O)ccc2C1=O | 25* | 6 | -6 | 1 | 29 | 22*
O=C(O)CCCNc1cc(N2CCN(C(=O)c3ccco3)CC2)c2noc3c2c1C(=O)c1ccccc1-3 | 18* | 81* | 14 | 149* | 33 | 18*
CC(=O)c1sc(NC(=O)C2CCN(C(=O)c3ccc(F)cc3)CC2)nc1-c1ccccc1 | 20* | -1 | 20 | -15 | 1 | 29*
CC(Sc1nnc(C(F)(F)F)n1C)C(=O)Nc1ccc(S(N)(=O)=O)cc1 (stereo not drawn) | -1 | 7 | 8 | 12 | -1 | ·
O=C(c1ccc(-c2ccccc2)c(F)c1)C1CCCN(C(=O)c2cncs2)C1 (stereo not drawn) | 32* | -9 | 22 | -9 | 11 | 52*
CC(C)(C)OC(=O)NCCc1nnc(SCc2c(Cl)cccc2Cl)o1 | 2 | 2 | 9 | -2 | -11 | ·
CCN(CC(=O)Nc1cccc(OC)c1)C(=O)c1ccco1 | 0 | -3 | 1 | -1 | 9 | ·

Bioassay records as filed in PubChem BioAssay.
